Screens from PubChem BioAssay.
IL1B secr inh: blocks inflammasome-driven IL-1 beta release; THP-1 LPS/ATP IL-1B secretion, AlphaLISA, 16 h; hits give low values; activity change, % at 57.5 µM; 360,000 compounds, 4.7% hits; AID 743279; in the data active = activity change below about -50%; inconclusive = mostly about -30% to -49%
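Secreted IL-1B measured by AlphaLISA bead assay after 16 h compound exposure of THP-1 cells; compounds (final up to 57.5 uM) added 1 h before LPS (250 ng/mL) and ATP (1.25 mM) stimulation; lower signal means less secretion.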
DT40 TDP1 CPT: DT40-hTDP1 cell growth loss with CPT; 420,000 compounds, 12% hits; Potency, µM (titrated, usually from 46.2 µM), usual class: inhibitors; chicken DT40 Tdp1-/-;hTDP1 cells + 20 nM CPT, ATP luminescence, 48 h; also: nearly all actives have a fitted effect of over 55% in size
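Chicken DT40 Tdp1-/- cells complemented with human TDP1, 400 cells/well, exposed to compounds plus 20 nM camptothecin for at least 48 h at 37 C; viability read as ATP content by CellTiter-Glo luminescence.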
DT40 TDP1 no CPT: qHTS for Inhibitors of human tyrosyl-DNA phosphodiesterase 1 (TDP1): qHTS in cells in absence of CPT. DT40 Tdp1-/- hTDP1 cells, no CPT, ATP luminescence, 48 h. Potency, µM (titrated, usually from 46.2 µM), most hits filed as inhibitors. 420,000 compounds, 15% hits. AID 686978, 2013; also: nearly all actives have a fitted effect of over 55% in size
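Cells were dispensed at 400 per well, compounds added by pin tool, plates incubated ≥48 hr at 37 °C, then CellTiter-Glo added for 30 min at room temperature before luminescence reading. Line: DT40 Tdp1-/- complemented with hTDP1; camptothecin omitted.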
HT1080 IDH1KD tx: HT-1080 IDH1 knockdown cell toxicity (counter line); HT-1080 IDH1 knockdown viability, ATP luminescence, 48 h; Potency, µM (top dose mostly 46.1 µM), most hits filed as cytotoxic; 360,000 compounds, 2% hits; AID 686971
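Assay cells: HT-1080 with IDH1 knockdown, 750 per well, RPMI/5% FBS. Exposure: 48 h at 37 °C following 2 h pre-incubation. Read: CellTiter-Glo luminescence; fitted concentration-response, curve class assigned.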
HT1080-NT tox: kills 2HG-producing HT-1080-NT fibrosarcoma cells; 360,000 compounds, 1.6% hits; HT-1080-NT fibrosarcoma viability, CellTiter-Glo ATP luminescence, 48 h; Potency, µM (highest dose often 46.1 µM), actives largely listed as cytotoxic;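 also: NT is the 2HG producing partner of a matched IDH1 knockdown line; nearly all actives have a fitted effect of over 55% in size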
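HT-1080-NT; 750 cells/well; 5% FBS RPMI; 48 h compound, 37 degrees C; CellTiter-Glo luminescence; curve fitting and curve-class assignment.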
Of the large screens only hits and unclear results are named; the others gave an inactive call; ! = repeats disagree. Rows were chosen to be rich in hits. Some 19% of all compounds tested hit in one or more screens of this group. Unless noted, calls follow the shape of the dose curve; as a rule, active = well fitted curve in the direction sought with a large enough effect; inconclusive = small, poorly fitted or top-dose-only effect, or another doubt; inactive = no such curve, though single readings can be large; an effect the other way counts as inactive or inconclusive.

CCCn1c2ccccc2c2nnc(SC(CC)C(=O)Nc3cc(C)on3)nc21 (stereo unspecified)	IL1B secr inh inconclusive, DT40 TDP1 CPT inconclusive, DT40 TDP1 no CPT 29µM
COc1ccc(C(C(=O)NC2CCCC2)N(C(=O)c2snc(C(N)=O)c2N)c2cc(C)ccc2OC)cc1OC (stereo unspecified)	DT40 TDP1 CPT inconclusive, DT40 TDP1 no CPT 18µM
CCN1CCN(S(=O)(=O)c2c(C)[nH]c(C)c2C(=O)N2CCCCC2)CC1	none
CC(CCc1ccccc1)NC(=O)C1CCCN(c2nnc(-n3cccc3)s2)C1 (stereo unspecified)	DT40 TDP1 CPT 18µM, DT40 TDP1 no CPT inconclusive
Cc1cccc(NS(=O)(=O)c2ccc3[nH]c4c(c3c2)CCCCCC4)c1	DT40 TDP1 CPT 18µM, DT40 TDP1 no CPT inconclusive (no result: IL1B secr inh, HT1080 IDH1KD tx, HT1080-NT tox)
O=C(C1CCCN(S(=O)(=O)c2ccc(Br)s2)C1)N1CCN(c2ccccc2)CC1 (stereo unspecified)	DT40 TDP1 CPT 18µM, DT40 TDP1 no CPT 13µM
CCCOc1ccc(C2C(=O)N(C3CCCCC3)CC(=O)N2CCCOCC)cc1OC (stereo unspecified)	DT40 TDP1 CPT inconclusive
Cc1ccc(CNC(=O)c2sc3nc(C)cc(C)c3c2-n2cccc2)cc1	DT40 TDP1 no CPT inconclusive (no result: IL1B secr inh, HT1080 IDH1KD tx, HT1080-NT tox)
CCOc1ccc(-c2cc(C(=O)NCC3CCCO3)c3ccccc3n2)cc1 (stereo unspecified)	DT40 TDP1 CPT 16µM, DT40 TDP1 no CPT 15µM
COc1ccc(C2CC(c3ccc(OC)c(OC)c3)=NN2S(C)(=O)=O)cc1 (stereo unspecified)	DT40 TDP1 CPT 18µM, DT40 TDP1 no CPT inconclusive
Cc1ccc2c(c1)N(CC(=O)NC(C)CCc1ccccc1)C(=O)c1cccnc1O2 (stereo unspecified)	DT40 TDP1 no CPT inconclusive
CCOC(=O)c1ccc(NS(=O)(=O)c2c(C)n[nH]c2C)cc1	none
O=C(Nc1ccc(Nc2ccccc2)cc1)c1ccc(F)cc1	DT40 TDP1 CPT inconclusive, DT40 TDP1 no CPT 21µM
Cc1cccc(CSc2nc3ccncc3n2CC(=O)Nc2cc(C)cc(C)c2)c1	DT40 TDP1 CPT inconclusive, DT40 TDP1 no CPT inconclusive
COc1ccc(C2N(C(=O)N(C)C)CCN2S(=O)(=O)c2ccc(OC)cc2)cc1 (stereo unspecified)	DT40 TDP1 no CPT inconclusive
COc1ccc(C(=O)/C=C/Nc2cccc(C)n2)cc1OC	IL1B secr inh -60, DT40 TDP1 CPT inconclusive
CC(C)(C)c1ccc(NC(=O)c2cc(C3CCCN(C(=O)CCc4ccccc4)C3)on2)cc1 (stereo unspecified)	DT40 TDP1 CPT 8.2µM, DT40 TDP1 no CPT 12µM
CCC(=O)N1CCN(c2nc(-c3ccc(Cl)cc3)cs2)CC1	DT40 TDP1 CPT 23.1µM, DT40 TDP1 no CPT 23.1µM, HT1080 IDH1KD tx inconclusive
COc1cc(Cl)c(C)cc1NC(=O)CNC(=O)Cn1ccc2ccccc2c1=O	none (no result: IL1B secr inh, HT1080 IDH1KD tx, HT1080-NT tox)
CC1CCN(S(=O)(=O)N2CCC(C(=O)NC(C)c3ccccc3)CC2)CC1 (stereo unspecified)	DT40 TDP1 CPT 10µM, DT40 TDP1 no CPT inconclusive
O=C(COC(=O)Cc1ccc(-c2ccccc2)cc1)NCc1ccccc1	DT40 TDP1 CPT inconclusive
COc1ccc(CN(CC2CCC(C(=O)O)CC2)C(=S)Nc2ccc(C)c(Cl)c2)cc1 (stereo unspecified)	none
CCOC(=O)[C@]12CCC=C1N(Cc1ccc3c(c1)OCO3)C(=O)[C@H](CC(=O)NCc1cccc3ccccc13)C2	IL1B secr inh -60, DT40 TDP1 CPT inconclusive, DT40 TDP1 no CPT inconclusive, HT1080 IDH1KD tx inconclusive, HT1080-NT tox inconclusive
CC(C)(C)NC(=O)c1cccc(NC(=O)c2ccc(NC(=O)c3ccco3)cc2)c1	IL1B secr inh -70.3, DT40 TDP1 CPT 13µM, DT40 TDP1 no CPT inconclusive (no result: HT1080 IDH1KD tx, HT1080-NT tox)
O=C(CCC(=O)c1cccs1)NCc1cccc(Cl)c1	none
CCCOc1ccc(C(=O)Nc2cccnc2)cc1	DT40 TDP1 CPT inconclusive, DT40 TDP1 no CPT inconclusive, HT1080 IDH1KD tx inconclusive, HT1080-NT tox inconclusive
COc1ccc(CCNC(=O)C/C(C)=N/NC(=O)c2cnccn2)cc1	none
Cc1cc(C)n(-c2ccc(C(=O)Nc3cccc([N+](=O)[O-])c3)cc2)n1	IL1B secr inh inconclusive, DT40 TDP1 no CPT inconclusive, HT1080-NT tox inconclusive
Clc1ccc2nc(-c3ccccc3)c(CC3CCCCC3)n2c1	DT40 TDP1 CPT inconclusive, DT40 TDP1 no CPT inconclusive
C[C@@H]1CN([C@@H](C)CO)C(=O)c2cc(NC(=O)CCC(F)(F)F)ccc2O[C@H]1CN(C)Cc1ccc(Cl)c(Cl)c1	IL1B secr inh inconclusive, DT40 TDP1 CPT 21µM, DT40 TDP1 no CPT inconclusive, HT1080 IDH1KD tx 23µM, HT1080-NT tox inconclusive
Cc1ccc(Cl)c2sc(N3CCN(C(=O)c4ccco4)CC3)nc12	IL1B secr inh inconclusive, DT40 TDP1 CPT inconclusive, DT40 TDP1 no CPT 16µM
COc1cc(C(=O)Nc2sc3c(c2C(=O)NCc2ccco2)CCCC3)cc(OC)c1OC	IL1B secr inh inconclusive, DT40 TDP1 CPT inconclusive, DT40 TDP1 no CPT 21µM
CCc1ccc(-c2nc(CSCC(=O)N3CCN(c4ncccn4)CC3)c(C)o2)cc1	DT40 TDP1 CPT inconclusive, DT40 TDP1 no CPT inconclusive
Cc1ccc(NC(=O)CN(C)C(=O)c2cccc(S(=O)(=O)NCc3ccco3)c2)cc1	none
O=[N+]([O-])c1ccc(N2CCN(S(=O)(=O)c3ccc(Cl)c(Cl)c3)CC2)cc1NCCN1CCOCC1	DT40 TDP1 CPT inconclusive, DT40 TDP1 no CPT 8.2µM
Cc1nc(-c2ccc(S(=O)(=O)NCc3cccnc3)s2)cs1	DT40 TDP1 CPT 12µM, DT40 TDP1 no CPT 21µM, HT1080-NT tox inconclusive
CNS(=O)(=O)c1ccc(NS(=O)(=O)c2ccccc2F)cc1	none
COc1cccc(C(C#N)NCCCNC(C#N)c2cccc(OC)c2OC)c1OC (stereo unspecified)	none
CC(=O)N/C(=C\c1ccccc1)C(=O)OC(C)C(=O)NCc1ccccc1 (stereo unspecified)	none
OC[C@H]1O[C@@H](O[C@@H]2[C@@H](CO)O[C@@](O)(CO)[C@H]2O)[C@H](O)[C@@H](O)[C@H]1O	none
OCC[C@@H]1C[C@H](O)[C@@H](O)[C@]2(CCCO2)O1	none
CC1C(c2ccccc2)N(C)C(c2ccccc2)C(C)C1(O)C#Cc1ccccc1 (stereo unspecified)	IL1B secr inh -65, DT40 TDP1 CPT 9.2µM, DT40 TDP1 no CPT 10µM, HT1080 IDH1KD tx inconclusive
O=C(c1ccccc1)C1C(c2ccccc2)C1[N+](=O)[O-] (stereo unspecified)	IL1B secr inh -56
COc1ccc(-c2nc(CSCC(=O)N3CCN(c4cccc(C)c4C)CC3)c(C)o2)cc1OC	DT40 TDP1 CPT 18µM, DT40 TDP1 no CPT 23µM (no result: IL1B secr inh, HT1080 IDH1KD tx, HT1080-NT tox)
COc1cccc(-c2cc(C(F)(F)F)nc(N3CCN(c4ccccc4)CC3)n2)c1	DT40 TDP1 no CPT inconclusive, HT1080-NT tox inconclusive
COc1ccc2c(c1)CSC(c1ccccc1)C2=O (stereo unspecified)	IL1B secr inh inconclusive, DT40 TDP1 CPT inconclusive, DT40 TDP1 no CPT inconclusive, HT1080-NT tox inconclusive
COc1ccc(C(=O)c2coc3ccc(O)c(CN4CCOCC4)c23)cc1	DT40 TDP1 CPT 12µM, DT40 TDP1 no CPT inconclusive
Cc1ccc(N(Cc2ccc(C(=O)NCC3CCCO3)cc2)S(C)(=O)=O)cc1C (stereo unspecified)	none
